# FBPA Giardia inh: inhibitors of Giardia lamblia fructose-1,6-bisphosphate aldolase | A8B2U2 | purified Giardia FBPA | Potency, µM (highest dose often 59.6 µM), inactives show at the top dose activity, negative = inhibition, most hits filed as inhibitors | 290,000 compounds, 0.71% hits | AID 2451; further: potency means the concentration at half of the fitted maximal effect; nearly all actives have a fitted effect of over 55% in size
# Target sequence (A8B2U2 whole entry, looked up): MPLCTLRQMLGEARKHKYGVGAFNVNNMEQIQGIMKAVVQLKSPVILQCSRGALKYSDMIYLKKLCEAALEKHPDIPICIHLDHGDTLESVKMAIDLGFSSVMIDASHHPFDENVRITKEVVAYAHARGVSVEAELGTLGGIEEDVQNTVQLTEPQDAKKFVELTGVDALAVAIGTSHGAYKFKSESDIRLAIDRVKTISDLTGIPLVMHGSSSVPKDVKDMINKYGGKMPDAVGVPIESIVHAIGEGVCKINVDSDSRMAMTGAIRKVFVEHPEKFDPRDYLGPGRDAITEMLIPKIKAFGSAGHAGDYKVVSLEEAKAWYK
#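 40 nM FBPA preincubated 10 min at RT with compound (up to 57.5 uM final), then substrate plus GAPDH/TPI/NAD/arsenate coupling and diaphorase/resazurin added. Fluorescence read after 20 min at RT, 525/598 nm.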
# Lassa entry inh: inhibitors of Lassa virus binding or cell entry. Lassa virus pseudotype entry inhibition, cell reporter. Potency, µM (titrated, usually from 37.9 µM), for the others: at the top dose activity change, negative = inhibition, most hits filed as inhibitors. 300,000 compounds, 1.2% hits. AID 540256; calls by dose curve; tested in HEK293 cells; further: potency means the concentration at half of the fitted maximal effect; nearly all actives have a fitted effect of over 50% in size
# Marburg entry inh: Marburg virus entry inhibition; Marburg virus pseudotyped entry inhibition, cell reporter; Potency, µM (series often up to 37.8 µM), without a hit: top-dose activity change, negative = inhibition, hits mostly inhibitors; 300,000 compounds, 1.8% hits; AID 540276; calls by dose curve; tested in HEK293 cells; further: potency means the concentration at half of the fitted maximal effect
# FMDV antiviral: antivirals against foot and mouth disease virus; FMDV antiviral cell-based qHTS; Potency, µM (top dose mostly 57.9 µM), without a hit: top-dose activity change, negative = inhibition, actives largely listed as inhibitors; 410,000 compounds, 1.2% hits; calls by dose curve; tested in HEK293T cells; further: read-out not given here; potency means the concentration at half of the fitted maximal effect; nearly all actives have a fitted effect of over 45% in size
# HCMV inh: blocks human cytomegalovirus replication. HFF cells, HCMV-luciferase reporter, 72 h; active compounds read low. activity change, negative = inhibition, % at 57.5 µM. 410,000 compounds, 4.5% hits. AID 1259415; in the data active means activity change below about -60%; inconclusive means no clear call, values can overlap the other calls; inactive means above about -39%
#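 Two compound doses tested in HFFs infected with HCMV-luciferase, MOI 1 PFU/cell, 72 h at 37C. Lysate luminescence read with OneGlo; data normalized against buffer-only and 10uM Salinomycin inhibitor controls.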
# HCV inh: inhibitors of hepatitis C virus infection; Huh7.5.1 HCVcc-Cre infection, luciferase reporter, 44 h; Potency, µM (doses to about 41.8 µM), for inactives: at the highest dose activity change, negative = inhibition, hits mostly inhibitors; 340,000 compounds, 3.4% hits; further: potency means the concentration at half of the fitted maximal effect
#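 1,000 cells/well; 4 h culture; + compound; + HCVcc-Cre (~0.5 moi); 44 h; luciferase substrate, RT 15 min; read 15 sec.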
# Starred values were filed as active, the others as inactive; ? = inconclusive; / = no result shown; ! = not confirmed by another sample; [ ] = remark or other dose. Compounds with a hit are over-represented: about 8.3% of the library has one in this group of screens. Unless noted, the call rests on the fitted dose curve; in most records, active means well fitted curve in the direction sought with a large enough effect; inconclusive means small, poorly fitted or top-dose-only effect, or another doubt; inactive means no such curve, though single readings can be large; an effect the other way counts as inactive or inconclusive. On the % scale 0 is the no-effect control and ±100 the full control effect.
SMILES,FBPA Giardia inh,Lassa entry inh,Marburg entry inh,FMDV antiviral,HCMV inh,HCV inh
CCc1ccc(OCC(=O)NC(NC(=S)Nc2ccccc2OC)C(Cl)(Cl)Cl)cc1 (stereo not drawn),-1%,-28%,-14%,-10%,-72*,?
COc1ccc(C2c3c(ncn(Cc4ccco4)c3=N)Oc3ccc4ccccc4c32)cc1 (stereo not drawn),-1%,?,?,-7%,158,?
COc1cc2c(cc1OC)n(CC(=O)c1ccc(F)cc1)c(=O)n1nc(CCn3nc(C)cc3C)nc21,/,?,/,-6%,?,/
Cc1[nH]n(-c2cccc3ccccc23)c(=O)c1/C=N/NC(=O)c1cccc([N+](=O)[O-])c1,?,-10%,?,-24%,-101*,?
Cc1ccc2nc(-c3ccc(NC(=O)COC(=O)c4ccc(Br)o4)cc3)sc2c1,4%,5.6µM*,?,?,41,14%
COc1ccc2sc(N(Cc3cccnc3)C(=O)c3ccc4c(c3)OCCO4)nc2c1,/,?,/,?,-90*,/
CC12CCC(=O)N1C(C(=O)Nc1nc(-c3ccccc3Cl)cs1)CS2 (stereo not drawn),/,-19%,?,-11%,2,10µM*
O=C(Nc1ccc(N2CCOCC2)cc1)c1cn2ccccc2n1,9%,7.9µM*,?,-77%,15,-5%
O=c1[nH]c2ccc(NCc3ccc(-c4ccc(Br)cc4)o3)cc2[nH]1,/,-3%[46.1 µM],7%[46.1 µM],-21%,6,/
CCOc1ccc(N(CC(=O)Nc2ccc(F)c(F)c2)S(=O)(=O)c2c(C)noc2C)cc1,-1%,6%,-6%,-20%,-63*,0%
COc1ccc(C(=O)Nc2nc3ccccc3[nH]2)cc1OC,-14%,12%,-20%,21%,119,-16%
C/C(=N\NC(=O)Cc1c[nH]c2ccccc12)c1ccc2ccccc2c1,-3%,4µM*,?,12%,81,-15%
Cc1nn(C)c(C)c1CN(Cc1nc(CCC(C)C)no1)C(C)C,0%,?,?,?,-83*,1µM*
COc1ccc(C(=O)CC(=O)c2ccc(OC)cc2)cc1,2%,2%,23%,27%,5,1%
COC(=O)c1ccc(NCc2cc(O)ccc2O)cc1O,/,20µM*,?,?,-7,?
CCOC(=O)N1CCN(Cc2nc3cc(NC(=O)c4ccc([N+](=O)[O-])cc4)ccc3n2C(C)C)CC1,/,1%[46.1 µM],?,0%,-83*,/
O=C(CN1CCSC1=NCc1ccccc1)c1ccc(Cl)cc1,-16%,15%,-24%,-11%,-4,13µM*
O=C(Nc1nnc(SCC(=O)N2CCCc3ccccc32)s1)c1cccc2ccccc12,-3%,-4%,3%,-25%,-38,12%
O=C(N/N=C1\CC(c2ccccc2)Oc2ccccc21)c1cccnc1 (stereo not drawn),12%,?,-23%,-9%,-83*,-29%
CCCNC(=O)C(C)n1nc(C)c2c(C)n(-c3ccccc3)nc2c1=O (stereo not drawn),/,2%[46.1 µM],/,2%,-16,/
Cc1cccc(OCCn2c(SCC(=O)O)nc3ccccc32)c1,/,1%[46.1 µM],/,-12%,-14,/
CC(C)C[C@@H](CC(=O)N[C@@H](CCC(=O)O)CC(=O)O)NC(=O)[C@@H]1CCCC[C@H]1NC(=O)C[C@@H](NC(=O)C[C@H](Cc1c[nH]c2ccccc12)NC(=O)[C@@H]1CNCC[C@H]1N)C(C)C,-10%,/,/,/,/,/
O=C(NC1CCCC1)c1ccc([N+](=O)[O-])s1,-1%,-42%,-11%[46.1 µM],-21%,-32,?
COC(=O)N/N=C/c1sc(N2CCCCC2)nc1-c1cccs1,?,-13%,1%,0%,-68*,?
CC(C)CON=C1C[C@@H](O)[C@@H](O)[C@@H]2[C@H]3C(=O)N(C[C@@H]4CCCO4)C(=O)[C@@H]3CC[C@@H]12,/,/,10%[14.2 µM],/,/,/
SMILES,FBPA Giardia inh,Lassa entry inh,Marburg entry inh,FMDV antiviral,HCMV inh,HCV inh
COc1ccc(S(=O)(=O)N2CCCN(S(=O)(=O)c3ccc(OC)c(C)c3)CC2)cc1C,4%,?,?,/,-26,?
Cc1ccc(Nc2nnc(SCC(=O)Nc3cccc(S(=O)(=O)NC4=NCCCCC4)c3)s2)c(C)c1,-12%,?,?,32µM*,-13,-20%
CCSc1nnc(NC(=O)CSc2nc3c(c(=O)n2C)SC(C)C3)s1 (stereo not drawn),-11%,14%,-19%,/,-85*,?
COc1ccc2c(c1)O[C@@H](c1cccc(C(F)(F)F)c1)[C@H](OC(=O)N[C@H](C)C1CCCCC1)C2=O,3%,/,/,/,/,/
CC1(c2ccc3noc(-c4ccc(F)cc4)c3c2)OCCO1,-6%,-13%,0%,?,-40,-2%
O=C(NCc1ccc2c(c1)OCO2)c1ccc(CS(=O)Cc2cccc(Cl)c2)o1 (stereo not drawn),9%,-29%[46.1 µM],-25%[46.1 µM],-11%,-5,-19%
Cc1cccc(N2CCN(C(=O)c3cc4c(=O)n(C)c5ccccc5c4n3C)CC2)c1C,-4%,/,/,32µM*,?,0%

# Screens from PubChem BioAssay.
